Laboratory results as given in PubChem BioAssay (EPA / NIEHS).
“And” between values parts separate entries of the source, which are not always exact repeats. Equal entries are not always repeated. The source holds several records for some structures; these can differ, active in one and inactive in another. The source made the active and inactive calls. How the source made its calls: active means hit-call score of the fitted dose curve at least 0.9, where 1 is the maximum; inactive means score below 0.9.

Tests used:
[1] = ATG_PPRE_CIS: Attagene CIS-FACTORIAL HepG2 Assay for human Peroxisome Proliferator-activated Response Element (PPRE) (AID 2282958); conditions: HepG2 PPRE cis-element reporter, Attagene transcription factor profiling; actives raise or lower the signal
Procedure, shortened: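 HepG2 cells are transiently transfected with multiplexed cis-promoter reporter units to report endogenous PPAR activity. After 24 h dosing, reporter mRNA is read by RT-PCR and capillary electrophoresis. Fitting is bidirectional against DMSO.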

[2] = ATG_RORE_CIS: Attagene CIS-FACTORIAL HepG2 Assay for human RAR-related Orphan Receptor Element (RORE) (AID 2282959); conditions: HepG2 Attagene cis-factorial RORE reporter, mRNA; actives raise or lower the signal
Procedure, shortened: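 HepG2 cells carrying transiently transfected cis-regulated reporter units; RORE-driven reporter mRNA quantified 24 h post-dosing by RT-PCR, 6-FAM primer extension, HpaI digestion and capillary electrophoresis. Bidirectional fit versus DMSO.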

[3] = ATG_Sox_CIS: Attagene CIS-FACTORIAL HepG2 Assay for human SRY-box transcription factor (SOX) (AID 2282960); conditions: HepG2 Attagene cis-factorial SOX reporter, mRNA; actives raise or lower the signal
Procedure, shortened: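 HepG2 cells transiently transfected with multiple cis-regulated reporter units, then dosed for 24 h. Reporter mRNA quantified by RT-PCR, fluorescent labelling, HpaI digestion and capillary electrophoresis; bidirectional fit versus DMSO.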

[4] = target: Transcription factor Sp1 (Homo sapiens) (UniProt P08047); assay: ATG_Sp1_CIS: Attagene CIS-FACTORIAL HepG2 Assay for human Specificity Protein 1 (Sp1) (AID 2282961); conditions: HepG2 Sp1 cis-reporter transcription, actives raise or lower the signal
Transcription factor Sp1 (Homo sapiens), sequence (P08047 whole entry, looked up): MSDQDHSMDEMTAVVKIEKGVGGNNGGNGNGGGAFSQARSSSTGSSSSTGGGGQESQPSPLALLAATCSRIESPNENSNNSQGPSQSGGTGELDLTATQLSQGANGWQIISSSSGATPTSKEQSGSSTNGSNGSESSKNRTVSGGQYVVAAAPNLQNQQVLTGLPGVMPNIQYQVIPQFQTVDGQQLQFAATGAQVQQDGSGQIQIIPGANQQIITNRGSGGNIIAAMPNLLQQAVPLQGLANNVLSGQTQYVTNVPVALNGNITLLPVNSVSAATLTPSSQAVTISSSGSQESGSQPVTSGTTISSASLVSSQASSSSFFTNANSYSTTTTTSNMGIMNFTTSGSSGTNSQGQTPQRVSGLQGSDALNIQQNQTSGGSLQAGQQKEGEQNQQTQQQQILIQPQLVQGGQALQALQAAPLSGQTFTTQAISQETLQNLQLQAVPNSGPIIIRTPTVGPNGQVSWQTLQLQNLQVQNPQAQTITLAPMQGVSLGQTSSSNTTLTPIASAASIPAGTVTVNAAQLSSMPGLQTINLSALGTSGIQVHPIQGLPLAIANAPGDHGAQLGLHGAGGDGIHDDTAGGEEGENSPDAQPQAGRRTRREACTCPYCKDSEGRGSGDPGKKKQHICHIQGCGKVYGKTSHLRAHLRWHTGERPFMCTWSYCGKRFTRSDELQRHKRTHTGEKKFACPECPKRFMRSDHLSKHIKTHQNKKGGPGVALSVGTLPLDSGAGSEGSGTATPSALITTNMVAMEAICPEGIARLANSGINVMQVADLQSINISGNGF
Procedure, shortened: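 HepG2 cells transiently transfected with multiplexed cis-regulated reporter constructs, chemical exposure 24 h. Reporter mRNA quantified by RT-PCR with capillary electrophoresis; bidirectional fit relative to DMSO.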

[5] = ATG_SREBP_CIS: Attagene CIS-FACTORIAL HepG2 Assay for human Sterol Regulatory Element Binding (SREBP) (AID 2282962); conditions: HepG2 Attagene cis-factorial SREBP reporter, mRNA; actives raise or lower the signal
Procedure, shortened: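 HepG2 cells transiently transfected with multiplexed cis-promoter reporter units sensing endogenous transcription factors; reporter mRNA measured 24 h after dosing by RT-PCR, 6-FAM labeling, HpaI digestion and capillary electrophoresis. Bidirectional fit versus DMSO.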

[6] = target: Signal transducer and activator of transcription 3 (Homo sapiens) (UniProt P40763); assay: ATG_STAT3_CIS: Attagene CIS-FACTORIAL HepG2 Assay for human Signal Transducer and Activator of Transcription 3 (STAT3) (AID 2282963); conditions: HepG2, Attagene cis-factorial STAT3 reporter transcription; actives raise or lower the signal
Signal transducer and activator of transcription 3 (Homo sapiens), sequence (P40763 whole entry, looked up): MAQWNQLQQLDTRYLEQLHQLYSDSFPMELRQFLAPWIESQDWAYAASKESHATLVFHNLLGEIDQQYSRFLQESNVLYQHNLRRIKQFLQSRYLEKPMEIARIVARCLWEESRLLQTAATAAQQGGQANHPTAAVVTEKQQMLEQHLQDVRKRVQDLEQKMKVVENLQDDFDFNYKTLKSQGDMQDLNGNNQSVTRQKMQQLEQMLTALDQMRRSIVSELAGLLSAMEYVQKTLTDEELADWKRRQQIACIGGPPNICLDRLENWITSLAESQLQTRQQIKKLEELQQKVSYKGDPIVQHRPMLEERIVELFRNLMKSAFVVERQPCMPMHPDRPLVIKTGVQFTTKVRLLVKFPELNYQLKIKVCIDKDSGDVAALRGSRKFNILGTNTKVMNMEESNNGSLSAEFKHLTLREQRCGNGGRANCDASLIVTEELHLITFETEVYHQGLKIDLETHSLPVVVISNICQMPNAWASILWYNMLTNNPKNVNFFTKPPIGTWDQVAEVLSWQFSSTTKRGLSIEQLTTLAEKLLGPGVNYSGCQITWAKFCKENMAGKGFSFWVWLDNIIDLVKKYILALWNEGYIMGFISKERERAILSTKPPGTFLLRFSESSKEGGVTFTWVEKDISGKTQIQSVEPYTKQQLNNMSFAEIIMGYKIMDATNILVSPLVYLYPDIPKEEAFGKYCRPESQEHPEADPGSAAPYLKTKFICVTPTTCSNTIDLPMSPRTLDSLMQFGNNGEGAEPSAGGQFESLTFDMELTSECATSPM
Procedure, shortened: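 After a 24 h compound incubation, total RNA from MRTU-transfected HepG2 cells was converted to cDNA and reporter sequences PCR-amplified, labelled and profiled by capillary electrophoresis. Gain and loss of signal were referenced to DMSO.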

[7] = ATG_TA_CIS: Attagene CIS-FACTORIAL HepG2 Assay for human TA Basal Promoter (AID 2282964); conditions: HepG2 Attagene CIS-factorial TA basal promoter reporter; actives raise or lower the signal
Procedure, shortened: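 Multiplexed mRNA reporter assay, HepG2, 24 h. Reporter cDNA amplified, 6-FAM primer-extended, HpaI-cut, CE-sized; DMSO = negative control and baseline.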

[8] = ATG_TCF_b_cat_CIS: Attagene CIS-FACTORIAL HepG2 Assay for human T-Cell-Factor with beta-catenin (TCF/b-cat) (AID 2282965); conditions: HepG2 TCF/beta-catenin cis-reporter transcription, actives raise or lower the signal
Procedure, shortened: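 Endogenous TCF/LEF activity read as reporter transcript level via RT-PCR and capillary electrophoresis fluorescence in transfected HepG2, 24 h exposure; gain or loss of signal fitted against DMSO controls.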

[9] = ATG_TAL_CIS: Attagene CIS-FACTORIAL HepG2 Assay for human TAL Basal Promoter (AID 2282966); conditions: HepG2 Attagene cis-factorial TAL promoter reporter; actives raise or lower the signal;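 further: background control endpoint measuring basal TAL promoter reporter mRNA not a specific factor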
Procedure, shortened: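 HepG2 cells were transiently transfected with promoter-driven multiplexed reporter units and dosed for 24 h. Reporter mRNA was measured by RT-PCR with capillary electrophoresis fluorescence; bidirectional fits used DMSO as baseline, serving as a background control.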

[10] = ATG_TGFb_CIS: Attagene CIS-FACTORIAL HepG2 Assay for human Transforming Growth Factor (TGF) (AID 2282967); conditions: HepG2 Attagene CIS TGFb reporter, mRNA transcription; actives raise or lower the signal
Procedure, shortened: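 Transcript-level reporter readout: HepG2 transfectants, 24 h exposure, RNA to cDNA, reporter-specific PCR, fluorescent primer extension, capillary sizing against ROX standards. Gain- or loss-of-signal relative to DMSO.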

Measured: AC50

CC(=O)CN(CC(C)=O)N=O
inactive: all assays above

CCOC(=O)OC1=C(c2cc(C)ccc2C)C(=O)NC12CCC(OC)CC2 (stereo not given)
not listed: [8] | [9]
inactive: all other assays above

BrCC(Br)c1ccccc1 (stereo not given)
not listed: [6]
inactive: all other assays above

N#CCC#N
not listed: [9]
inactive: all other assays above

O=C(O)COc1cc(Cl)c(Cl)cc1Cl
active: [1] 33.5 µM
not listed: [8]
inactive: all other assays above

Cc1ccccc1OP(=O)(Oc1ccccc1C)Oc1ccccc1C
active: [4] 71.8 µM | [10] 56.1 µM
not listed: [8]
inactive: all other assays above

CCOCn1c(-c2ccc(Cl)cc2)c(C#N)c(Br)c1C(F)(F)F
inactive: [7] | [9]
active: [1] 4.17 µM | [2] 3.54 µM | [3] 30.4 µM | [4] 30.6 µM | [5] 49 µM | [6] 142 µM | [10] 25.6 µM

COc1ccc(N)cc1
not listed: [8]
inactive: all other assays above

Nc1c(Oc2ccccc2)cc(O)c2c1C(=O)c1ccccc1C2=O
not listed: [8]
inactive: all other assays above

ClCCCCl
inactive: all assays above

CC(=Cc1ccccc1)[N+](=O)[O-]
not listed: [6]
inactive: all other assays above

CCCCOC(=O)COC(=O)c1ccccc1C(=O)OCCCC
active: [1] 42.6 µM | [2] 53.2 µM
not listed: [6]
inactive: all other assays above

Oc1c(Br)cc(Br)cc1Br
inactive: [3] | [5] | [6] | [8]
active: [1] 51.2 µM | [2] 40.6 µM | [4] 25.9 µM | [7] 65.7 µM | [10] 156 µM

C[C@H]1C(=O)O[C@@H]2CCN3CC=C(COC(=O)[C@](C)(O)[C@]1(C)O)[C@H]23
not listed: [8] | [9]
inactive: all other assays above

Clc1ccc(C(Cl)(Cl)Cl)cn1
not listed: [6]
inactive: all other assays above

CC(C)[C@H](C(=O)OC(C#N)c1cccc(Oc2ccccc2)c1)c1ccc(OC(F)F)cc1 (stereo not given in full)
not listed: [8]
inactive: all other assays above

O=C=Nc1ccc(Cl)cc1
not listed: [8]
inactive: all other assays above

C1CCC(C2CCCCC2)CC1
not listed: [9]
inactive: all other assays above

COCCl
not listed: [9]
inactive: all other assays above

O=C(CCl)NCO
active: [10] 0.765 µM
not listed: [8]
inactive: all other assays above

O=NN1CCOCC1
inactive: all assays above

CC(F)(F)CC(F)(F)F
inactive: all assays above

CCOP(=O)(OCC)OC(=CCl)c1ccc(Cl)cc1Cl
not listed: [9]
inactive: all other assays above

CCC[CH2][Sn]([CH2]CCC)([CH2]CCC)[CH2]CCC
active: [1] 2.2 µM | [3] 11.1 µM | [4] 9.76 µM | [5] 2.82 µM | [6] 11.1 µM | [7] 17.1 µM
inactive: [2] | [9] | [10]

CC1CC(=O)O1 (stereo not given)
inactive: all assays above

CC(C)CC(C)(c1ccc(O)cc1)c1ccc(O)cc1
active: [1] 15.3 µM
not listed: [8]
inactive: all other assays above

O=[N+]([O-])c1cccc2ccccc12
not listed: [9]
inactive: all other assays above

CCCCN(CCCCO)N=O
inactive: all assays above

CC[N+](CC)(CC)CC
inactive: [1] | [2] | [3] | [4] | [5] | [6] | [7] | [8] | [9] | [10]
active: [10] 1.07 µM

Cc1c([N+](=O)[O-])c(C)c([N+](=O)[O-])c(C(C)(C)C)c1[N+](=O)[O-]
not listed: [9]
inactive: all other assays above

CCCCOP(=O)(CCCC)OCCCC
not listed: [2]
inactive: all other assays above

Cc1cccc(C)c1NC(=O)CN1CCCC1=O
not listed: [4]
inactive: all other assays above

O=c1oc2ccccc2c(O)c1C(CC(O)c1ccc(-c2ccc(Br)cc2)cc1)c1ccccc1 (stereo not given)
active: [1] 10.8 µM and 227 nM | [5] 8.18 µM | [7] 13.7 µM
inactive: [2] | [3] | [5] | [6] | [7] | [10]

CCC(C)(C#N)N=NC(C)(C#N)CC (stereo not given)
not listed: [4] | [8] | [9]
inactive: all other assays above

CCCCC(CC)C(=O)Cl (stereo not given)
not listed: [2]
inactive: all other assays above

CC1(C)[C@H](/C=C2\CCSC2=O)[C@@H]1C(=O)OCc1coc(Cc2ccccc2)c1
active: [2] 24.8 µM | [7] 30.5 µM
not listed: [4]
inactive: all other assays above

Cc1cc(C(C)(C)c2ccc(O)c(C)c2)ccc1O
active: [3] 50 µM | [5] 30.3 µM | [6] 93.9 µM | [8] 41.3 µM
not listed: [4]
inactive: all other assays above

Oc1cccc(-c2ccccc2)c1
active: [5] 64.2 µM
not listed: [4]
inactive: all other assays above

CCOP(=S)(OCC)OP(=S)(OCC)OCC
not listed: [6]
inactive: all other assays above

C[As+](C)(C)CC(=O)[O-]
not listed: [2]
inactive: all other assays above

c1cc[c]([Sb]([c]2ccccc2)[c]2ccccc2)cc1
active: [10] 41.1 µM
not listed: [4]
inactive: all other assays above

OC(Cc1ccccc1Cl)(Cn1[nH]cnc1=S)C1(Cl)CC1 (stereo not given)
active: [3] 145 µM
not listed: [6]
inactive: all other assays above

O=C(O)CC(O)(CC(=O)O)C(=O)O
not listed: [4]
inactive: all other assays above

CCC[CH2][Sn]([Cl])([Cl])[CH2]CCC
inactive: [7] | [10]
active: [1] 0.0625 µM | [2] 0.584 µM | [3] 1.61 µM | [5] 0.811 µM | [8] 1.82 µM

ClCCN1CCOCC1
not listed: [2]
inactive: all other assays above

N#Cc1cccnc1
not listed: [2]
inactive: all other assays above

COCC(=O)N(c1c(C)cccc1C)[C@H](C)C(=O)OC
not listed: [4]
inactive: all other assays above

NC(=O)c1ccc(N)nc1
not listed: [4]
inactive: all other assays above

COC(=O)c1cc(Oc2ccc(Cl)cc2Cl)ccc1[N+](=O)[O-]
active: [1] 10.2 µM | [2] 16.6 µM | [7] 27.1 µM | [10] 66.8 µM
inactive: [3] | [4] | [5] | [8]

OC(Cc1ccccc1Cl)(Cn1cncn1)C1(Cl)CC1 (stereo not given)
not listed: [4]
inactive: all other assays above

O=C1c2ccccc2C(=O)C1C(=O)C(c1ccccc1)c1ccc(Cl)cc1 (stereo not given)
inactive: [7]
active: [1] 3.53 µM | [2] 8.58 µM | [3] 7.35 µM | [4] 7.69 µM | [5] 9.14 µM | [8] 12.2 µM | [10] 8.18 µM

C=C(C)C(=O)OCCCCOC(=O)C(=C)C
not listed: [4] | [6] | [9]
inactive: all other assays above

c1csc(-c2ccc(-c3cccs3)s2)c1
active: [1] 2.09 µM | [7] 4.42 µM | [10] 6.2 µM
not listed: [2]
inactive: all other assays above
